According to PMC7862700, “An all-to-all approach to the identification of sequence-specific readers for epigenetic DNA modifications on cytosine”:

Legend:
Experiment in all cases: DAPPL (digital affinity profiling via proximity ligation, sequencing); 10 mM Tris-HCl pH 7.5, 50 mM NaCl, 1 mM DTT, 4% glycerol, room temperature, 30 min; GST-TFs on glutathione beads, 16-mer random dsDNA library, 0.1% formaldehyde crosslink after washing; high values mean tight binding
FLI1 = biological target: T1, FLI1 (Homo sapiens, UniProt Q01543 1-452); settings: protein: recombinant; tags: N-terminal GST; dsDNA, one strand shown
T1 sequence: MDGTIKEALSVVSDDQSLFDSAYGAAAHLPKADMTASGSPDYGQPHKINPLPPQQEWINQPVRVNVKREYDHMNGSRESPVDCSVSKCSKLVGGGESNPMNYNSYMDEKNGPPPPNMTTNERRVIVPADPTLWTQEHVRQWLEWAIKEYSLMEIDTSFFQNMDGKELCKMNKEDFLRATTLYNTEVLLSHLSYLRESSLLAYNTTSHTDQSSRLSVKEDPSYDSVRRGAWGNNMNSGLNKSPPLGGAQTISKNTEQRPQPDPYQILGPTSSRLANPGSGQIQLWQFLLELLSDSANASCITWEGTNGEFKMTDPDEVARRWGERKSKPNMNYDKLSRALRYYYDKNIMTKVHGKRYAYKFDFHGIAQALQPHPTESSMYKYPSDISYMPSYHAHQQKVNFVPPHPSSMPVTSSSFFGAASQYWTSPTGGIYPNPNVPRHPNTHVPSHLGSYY
In short: (§1)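 Beads coated with glutathione captured GST-fused human transcription factors that had been expressed in yeast, and the factors were then given DNA barcodes and pooled with a tag-only sample. The pools were incubated with 200 nmole of a random double-stranded 16-mer DNA library in Tris/NaCl/DTT/glycerol buffer for 30 min at room temperature, washed, crosslinked with 0.1% formaldehyde and proximity-ligated with BsaI/T4 ligase at 37 °C for 1 h. PCR amplification and Illumina NextSeq500 sequencing came last. Binding signal is each hexamer's read frequency for a factor divided by its frequency for the tag-only sample.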

ELK1 = biological target: T2, ELK1 (Homo sapiens, UniProt P19419 1-428); settings: protein: recombinant; tags: N-terminal GST; dsDNA, one strand shown
T2 sequence: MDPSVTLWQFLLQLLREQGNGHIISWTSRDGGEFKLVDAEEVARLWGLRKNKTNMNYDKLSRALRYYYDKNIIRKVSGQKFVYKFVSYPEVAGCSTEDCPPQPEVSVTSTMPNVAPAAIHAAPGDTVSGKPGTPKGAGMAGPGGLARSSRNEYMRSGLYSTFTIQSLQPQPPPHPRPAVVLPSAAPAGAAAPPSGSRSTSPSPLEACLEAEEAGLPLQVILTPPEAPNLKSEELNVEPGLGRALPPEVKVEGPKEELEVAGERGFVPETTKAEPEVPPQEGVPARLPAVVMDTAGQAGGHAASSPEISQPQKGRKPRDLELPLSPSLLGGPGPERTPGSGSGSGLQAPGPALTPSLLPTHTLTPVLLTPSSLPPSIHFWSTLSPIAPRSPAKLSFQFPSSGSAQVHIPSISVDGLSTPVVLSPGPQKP
In short: as §1

GABPA = biological target: T3, GABPA (Homo sapiens, UniProt Q06546 1-454); settings: protein: recombinant; tags: N-terminal GST; dsDNA, one strand shown
T3 sequence: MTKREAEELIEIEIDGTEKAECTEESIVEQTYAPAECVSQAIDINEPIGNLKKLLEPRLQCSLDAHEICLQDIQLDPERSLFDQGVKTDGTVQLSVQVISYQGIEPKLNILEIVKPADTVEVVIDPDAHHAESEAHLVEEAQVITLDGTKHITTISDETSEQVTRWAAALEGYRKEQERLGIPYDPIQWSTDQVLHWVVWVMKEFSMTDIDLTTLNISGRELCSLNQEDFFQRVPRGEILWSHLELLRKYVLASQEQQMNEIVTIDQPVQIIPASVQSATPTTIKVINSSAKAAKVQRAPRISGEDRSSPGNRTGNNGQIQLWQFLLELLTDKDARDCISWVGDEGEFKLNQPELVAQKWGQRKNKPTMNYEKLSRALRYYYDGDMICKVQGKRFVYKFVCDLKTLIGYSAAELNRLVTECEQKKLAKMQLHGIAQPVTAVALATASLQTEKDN
In short: as §1

ERG = biological target: T4, ERG (Homo sapiens, UniProt P11308 1-479); settings: protein: recombinant; tags: N-terminal GST; dsDNA, one strand shown
T4 sequence: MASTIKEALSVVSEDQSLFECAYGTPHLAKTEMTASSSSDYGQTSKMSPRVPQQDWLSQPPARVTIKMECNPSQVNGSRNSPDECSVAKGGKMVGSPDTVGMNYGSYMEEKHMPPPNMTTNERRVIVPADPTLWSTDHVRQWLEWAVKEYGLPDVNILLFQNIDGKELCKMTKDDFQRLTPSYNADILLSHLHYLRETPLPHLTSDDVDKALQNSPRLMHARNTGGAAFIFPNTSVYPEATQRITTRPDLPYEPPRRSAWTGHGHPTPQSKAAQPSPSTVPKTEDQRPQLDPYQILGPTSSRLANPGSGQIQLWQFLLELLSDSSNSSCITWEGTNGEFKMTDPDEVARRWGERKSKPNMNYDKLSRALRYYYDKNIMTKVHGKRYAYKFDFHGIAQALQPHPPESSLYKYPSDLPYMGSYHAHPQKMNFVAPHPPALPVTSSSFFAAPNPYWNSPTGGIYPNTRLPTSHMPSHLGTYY
In short: as §1

ELF1 = ELF1 (Homo sapiens, UniProt P32519 1-619); settings: protein: recombinant; tags: N-terminal GST; dsDNA, one strand shown
Chain of ELF1 (P32519 whole entry): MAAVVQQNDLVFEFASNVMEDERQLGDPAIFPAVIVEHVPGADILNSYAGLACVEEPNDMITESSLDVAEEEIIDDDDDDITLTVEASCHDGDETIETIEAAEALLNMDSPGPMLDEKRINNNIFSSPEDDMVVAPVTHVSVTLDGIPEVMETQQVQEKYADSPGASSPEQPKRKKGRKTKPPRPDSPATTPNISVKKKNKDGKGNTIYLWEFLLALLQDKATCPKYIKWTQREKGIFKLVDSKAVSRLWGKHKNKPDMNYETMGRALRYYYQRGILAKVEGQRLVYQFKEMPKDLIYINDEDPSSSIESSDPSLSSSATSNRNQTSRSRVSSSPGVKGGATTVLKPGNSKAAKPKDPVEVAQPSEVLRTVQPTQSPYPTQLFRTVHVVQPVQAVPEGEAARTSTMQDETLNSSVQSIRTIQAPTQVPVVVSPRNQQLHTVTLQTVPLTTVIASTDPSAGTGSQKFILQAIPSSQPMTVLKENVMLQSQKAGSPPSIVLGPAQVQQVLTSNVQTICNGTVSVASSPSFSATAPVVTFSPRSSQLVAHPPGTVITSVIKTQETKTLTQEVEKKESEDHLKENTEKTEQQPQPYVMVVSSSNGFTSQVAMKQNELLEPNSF
In short: as §1

EHF = biological target: T5, EHF (Homo sapiens, UniProt Q9NZC4 1-300); settings: protein: recombinant; tags: N-terminal GST; dsDNA, one strand shown
T5 sequence: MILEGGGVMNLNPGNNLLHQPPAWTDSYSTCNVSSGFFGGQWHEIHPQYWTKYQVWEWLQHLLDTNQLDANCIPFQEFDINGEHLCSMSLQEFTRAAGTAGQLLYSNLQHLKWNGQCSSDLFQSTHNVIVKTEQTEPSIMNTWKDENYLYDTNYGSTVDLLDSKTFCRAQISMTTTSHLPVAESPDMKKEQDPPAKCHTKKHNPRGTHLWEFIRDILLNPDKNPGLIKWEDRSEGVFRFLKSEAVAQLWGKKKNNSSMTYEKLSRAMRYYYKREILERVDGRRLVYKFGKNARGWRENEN
In short: as §1

SPI1 = SPI1 (Homo sapiens, UniProt P17947 1-270); settings: protein: recombinant; tags: N-terminal GST; dsDNA, one strand shown
In short: as §1

SPIB = SPIB (Homo sapiens, UniProt Q01892 1-262); settings: protein: recombinant; tags: N-terminal GST; dsDNA, one strand shown
Chain of SPIB (Q01892 whole entry): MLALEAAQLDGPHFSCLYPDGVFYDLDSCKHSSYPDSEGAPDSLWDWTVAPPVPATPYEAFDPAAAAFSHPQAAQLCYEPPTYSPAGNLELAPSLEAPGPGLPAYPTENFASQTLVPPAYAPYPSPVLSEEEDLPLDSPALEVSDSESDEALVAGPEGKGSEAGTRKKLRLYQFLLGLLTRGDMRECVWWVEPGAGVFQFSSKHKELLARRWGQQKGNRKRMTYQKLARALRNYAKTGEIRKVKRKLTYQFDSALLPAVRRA
In short: as §1

ELK3 = biological target: T6, ELK3 (Homo sapiens, UniProt P41970 1-407); settings: protein: recombinant; tags: N-terminal GST; dsDNA, one strand shown
T6 sequence: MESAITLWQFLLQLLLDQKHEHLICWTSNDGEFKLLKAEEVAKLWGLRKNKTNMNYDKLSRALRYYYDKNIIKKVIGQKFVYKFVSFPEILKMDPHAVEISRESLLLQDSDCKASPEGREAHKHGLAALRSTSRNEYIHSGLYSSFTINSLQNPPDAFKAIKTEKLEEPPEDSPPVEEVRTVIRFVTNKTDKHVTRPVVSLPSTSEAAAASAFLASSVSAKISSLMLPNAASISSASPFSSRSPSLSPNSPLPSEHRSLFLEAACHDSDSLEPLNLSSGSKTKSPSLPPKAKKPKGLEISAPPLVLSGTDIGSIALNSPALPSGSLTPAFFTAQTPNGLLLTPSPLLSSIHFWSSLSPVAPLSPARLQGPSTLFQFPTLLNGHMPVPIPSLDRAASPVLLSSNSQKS
In short: as §1

FEV = biological target: T7, FEV (Homo sapiens, UniProt Q99581 1-238); settings: protein: recombinant; tags: N-terminal GST; dsDNA, one strand shown
T7 sequence: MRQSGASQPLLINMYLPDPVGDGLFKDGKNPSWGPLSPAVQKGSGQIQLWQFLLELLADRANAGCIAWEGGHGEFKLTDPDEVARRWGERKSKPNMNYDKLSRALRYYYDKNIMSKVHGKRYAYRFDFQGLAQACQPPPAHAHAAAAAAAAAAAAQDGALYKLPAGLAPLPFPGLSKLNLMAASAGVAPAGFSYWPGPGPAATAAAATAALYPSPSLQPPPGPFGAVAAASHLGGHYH
In short: as §1

ETV5 = ETV5 (Homo sapiens, UniProt P41161 1-510); settings: protein: recombinant; tags: N-terminal GST; dsDNA, one strand shown
Chain of ETV5 (P41161 whole entry): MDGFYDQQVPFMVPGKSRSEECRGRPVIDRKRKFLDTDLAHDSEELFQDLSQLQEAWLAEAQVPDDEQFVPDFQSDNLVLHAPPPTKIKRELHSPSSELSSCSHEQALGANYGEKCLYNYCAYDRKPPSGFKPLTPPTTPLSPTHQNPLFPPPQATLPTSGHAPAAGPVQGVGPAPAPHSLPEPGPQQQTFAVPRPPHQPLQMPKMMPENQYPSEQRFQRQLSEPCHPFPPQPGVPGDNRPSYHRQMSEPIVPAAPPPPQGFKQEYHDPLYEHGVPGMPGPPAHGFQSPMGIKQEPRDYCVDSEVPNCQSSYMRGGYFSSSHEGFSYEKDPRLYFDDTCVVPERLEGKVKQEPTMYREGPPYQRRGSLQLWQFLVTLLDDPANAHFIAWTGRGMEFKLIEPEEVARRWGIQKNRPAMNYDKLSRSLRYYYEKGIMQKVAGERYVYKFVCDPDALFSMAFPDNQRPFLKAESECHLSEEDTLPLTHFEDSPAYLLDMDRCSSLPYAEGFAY
In short: as §1

HSF1 = HSF1 (Homo sapiens, UniProt Q00613 1-529); settings: protein: recombinant; tags: N-terminal GST; chain copies: 3; dsDNA, one strand shown
Chain of HSF1 (Q00613 whole entry): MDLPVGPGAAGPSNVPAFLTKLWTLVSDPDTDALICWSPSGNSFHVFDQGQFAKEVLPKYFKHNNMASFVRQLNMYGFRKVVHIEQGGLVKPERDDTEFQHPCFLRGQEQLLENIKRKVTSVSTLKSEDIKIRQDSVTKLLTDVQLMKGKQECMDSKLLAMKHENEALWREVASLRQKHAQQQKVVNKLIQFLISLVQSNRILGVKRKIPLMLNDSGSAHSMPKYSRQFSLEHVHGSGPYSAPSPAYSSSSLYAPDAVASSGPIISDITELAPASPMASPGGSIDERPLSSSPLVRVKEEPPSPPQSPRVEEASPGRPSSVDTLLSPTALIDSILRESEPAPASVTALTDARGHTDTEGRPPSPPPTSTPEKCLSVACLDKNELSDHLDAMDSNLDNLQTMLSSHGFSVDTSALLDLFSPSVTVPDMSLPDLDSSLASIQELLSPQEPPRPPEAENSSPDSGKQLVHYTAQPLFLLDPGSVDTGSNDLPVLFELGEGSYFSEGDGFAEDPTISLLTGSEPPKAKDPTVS
In short: as §1

SPIC = biological target: T8, SPIC (Homo sapiens, UniProt Q8N5J4 1-248); settings: protein: recombinant; tags: N-terminal GST; dsDNA, one strand shown
T8 sequence: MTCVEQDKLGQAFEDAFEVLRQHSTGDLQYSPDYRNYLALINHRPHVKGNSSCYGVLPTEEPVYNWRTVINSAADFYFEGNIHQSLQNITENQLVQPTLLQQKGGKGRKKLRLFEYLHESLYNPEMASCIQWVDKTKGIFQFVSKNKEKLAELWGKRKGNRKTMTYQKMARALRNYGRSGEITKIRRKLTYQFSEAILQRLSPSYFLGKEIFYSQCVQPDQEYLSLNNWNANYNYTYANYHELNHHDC
In short: as §1

ELF4 = ELF4 (Homo sapiens, UniProt Q99607 1-663); settings: protein: recombinant; tags: N-terminal GST; dsDNA, one strand shown
Chain of ELF4 (Q99607 whole entry): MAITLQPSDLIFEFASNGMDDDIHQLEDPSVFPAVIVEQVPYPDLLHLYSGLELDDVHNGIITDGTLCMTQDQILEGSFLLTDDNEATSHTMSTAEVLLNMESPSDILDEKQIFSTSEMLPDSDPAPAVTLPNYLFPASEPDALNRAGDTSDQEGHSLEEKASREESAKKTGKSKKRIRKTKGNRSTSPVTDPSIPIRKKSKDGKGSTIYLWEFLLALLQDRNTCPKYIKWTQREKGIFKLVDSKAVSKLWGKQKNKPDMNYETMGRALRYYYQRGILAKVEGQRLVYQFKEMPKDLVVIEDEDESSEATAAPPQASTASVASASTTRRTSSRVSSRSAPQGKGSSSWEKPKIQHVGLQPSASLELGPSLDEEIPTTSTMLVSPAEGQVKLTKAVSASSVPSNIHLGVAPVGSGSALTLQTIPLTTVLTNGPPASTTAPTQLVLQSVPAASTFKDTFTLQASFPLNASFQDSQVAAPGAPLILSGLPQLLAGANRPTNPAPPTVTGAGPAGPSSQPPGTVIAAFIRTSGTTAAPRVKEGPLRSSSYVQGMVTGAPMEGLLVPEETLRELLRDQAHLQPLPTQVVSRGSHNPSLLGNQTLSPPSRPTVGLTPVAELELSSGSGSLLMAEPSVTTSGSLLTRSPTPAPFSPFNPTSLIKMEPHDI
In short: as §1

ELK4 = biological target: T9, ELK4 (Homo sapiens, UniProt P28324-2 1-405); settings: protein: recombinant; tags: N-terminal GST; dsDNA, one strand shown
T9 sequence: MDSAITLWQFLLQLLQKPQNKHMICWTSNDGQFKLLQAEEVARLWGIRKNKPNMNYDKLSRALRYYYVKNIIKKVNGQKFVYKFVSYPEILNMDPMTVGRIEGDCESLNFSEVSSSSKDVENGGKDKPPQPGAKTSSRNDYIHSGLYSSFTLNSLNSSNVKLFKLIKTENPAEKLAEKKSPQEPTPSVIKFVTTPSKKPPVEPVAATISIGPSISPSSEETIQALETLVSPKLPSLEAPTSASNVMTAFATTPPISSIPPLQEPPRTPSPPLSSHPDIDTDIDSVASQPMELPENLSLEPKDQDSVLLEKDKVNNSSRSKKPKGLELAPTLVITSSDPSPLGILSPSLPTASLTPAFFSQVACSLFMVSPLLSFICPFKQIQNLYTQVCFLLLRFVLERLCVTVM
In short: as §1

ETV2 = biological target: T10, ETV2 (Homo sapiens, UniProt O00321 1-342); settings: protein: recombinant; tags: N-terminal GST; dsDNA, one strand shown
T10 sequence: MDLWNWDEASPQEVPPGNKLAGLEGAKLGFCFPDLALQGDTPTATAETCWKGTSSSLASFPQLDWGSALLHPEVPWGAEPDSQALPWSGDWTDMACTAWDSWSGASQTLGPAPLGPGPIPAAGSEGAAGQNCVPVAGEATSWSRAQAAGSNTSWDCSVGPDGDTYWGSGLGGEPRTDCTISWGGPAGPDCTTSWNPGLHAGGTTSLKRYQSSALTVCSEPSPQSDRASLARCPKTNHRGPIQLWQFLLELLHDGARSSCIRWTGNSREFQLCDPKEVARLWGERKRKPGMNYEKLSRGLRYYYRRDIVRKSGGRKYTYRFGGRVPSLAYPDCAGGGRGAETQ
In short: as §1

ELF3 = biological target: T11, ELF3 (Homo sapiens, UniProt P78545 1-371); settings: protein: recombinant; tags: N-terminal GST; dsDNA, one strand shown
T11 sequence: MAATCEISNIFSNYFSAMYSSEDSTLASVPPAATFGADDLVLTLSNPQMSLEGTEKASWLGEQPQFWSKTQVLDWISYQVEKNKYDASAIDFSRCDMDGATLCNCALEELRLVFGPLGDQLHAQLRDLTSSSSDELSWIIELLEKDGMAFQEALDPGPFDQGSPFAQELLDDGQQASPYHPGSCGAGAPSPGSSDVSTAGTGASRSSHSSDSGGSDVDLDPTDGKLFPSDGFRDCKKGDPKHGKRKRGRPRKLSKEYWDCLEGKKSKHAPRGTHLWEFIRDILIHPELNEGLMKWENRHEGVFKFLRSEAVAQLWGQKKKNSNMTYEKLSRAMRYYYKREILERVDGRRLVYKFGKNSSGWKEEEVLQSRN
In short: as §1

CRX = CRX (Homo sapiens, UniProt O43186 1-299); settings: protein: recombinant; tags: N-terminal GST; dsDNA, one strand shown
Chain of CRX (O43186 whole entry): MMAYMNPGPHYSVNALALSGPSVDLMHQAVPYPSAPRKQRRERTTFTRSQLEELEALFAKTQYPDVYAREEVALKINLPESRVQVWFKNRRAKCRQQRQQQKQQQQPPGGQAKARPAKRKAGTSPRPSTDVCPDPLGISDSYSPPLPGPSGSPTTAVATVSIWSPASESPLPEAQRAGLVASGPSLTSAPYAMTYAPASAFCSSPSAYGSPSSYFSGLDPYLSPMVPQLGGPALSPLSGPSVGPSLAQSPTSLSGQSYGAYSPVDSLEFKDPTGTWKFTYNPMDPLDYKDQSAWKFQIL
In short: as §1

ETV1 = ETV1 (Homo sapiens, UniProt P50549 1-477); settings: protein: recombinant; tags: N-terminal GST; dsDNA, one strand shown
Chain of ETV1 (P50549 whole entry): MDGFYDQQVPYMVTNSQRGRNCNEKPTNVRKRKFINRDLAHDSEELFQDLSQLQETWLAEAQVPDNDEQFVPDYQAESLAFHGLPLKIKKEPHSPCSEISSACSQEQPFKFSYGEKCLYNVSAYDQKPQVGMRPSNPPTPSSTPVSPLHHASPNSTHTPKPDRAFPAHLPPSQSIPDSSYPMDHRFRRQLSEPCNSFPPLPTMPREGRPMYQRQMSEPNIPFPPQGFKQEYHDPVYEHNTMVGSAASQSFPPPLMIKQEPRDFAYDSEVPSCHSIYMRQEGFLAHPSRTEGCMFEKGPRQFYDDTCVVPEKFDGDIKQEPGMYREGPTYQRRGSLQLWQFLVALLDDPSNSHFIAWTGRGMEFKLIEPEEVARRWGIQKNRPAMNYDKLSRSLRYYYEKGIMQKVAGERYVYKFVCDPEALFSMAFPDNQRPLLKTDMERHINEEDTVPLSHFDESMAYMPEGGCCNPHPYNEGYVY
In short: as §1

## TAAAAC
FLI1
  binding signal: 1.17 fold enrichment (6-mer frequency, TF over GST control)
ELK1
  binding signal: 1.18 fold enrichment (6-mer frequency, TF over GST control)
GABPA
  binding signal: 1.14 fold enrichment (6-mer frequency, TF over GST control)
ERG
  binding signal: 1.18 fold enrichment (6-mer frequency, TF over GST control)
ELF1
  binding signal: 1.24 fold enrichment (6-mer frequency, TF over GST control)
EHF
  binding signal: 1.11 fold enrichment (6-mer frequency, TF over GST control)
SPI1
  binding signal: 1.2 fold enrichment (6-mer frequency, TF over GST control)
SPIB
  binding signal: 1.17 fold enrichment (6-mer frequency, TF over GST control)
ELK3
  binding signal: 1.19 fold enrichment (6-mer frequency, TF over GST control)
FEV
  binding signal: 1.22 fold enrichment (6-mer frequency, TF over GST control)
ETV5
  binding signal: 1.18 fold enrichment (6-mer frequency, TF over GST control)
HSF1
  binding signal: 1.32 fold enrichment (6-mer frequency, TF over GST control)
SPIC
  binding signal: 1.29 fold enrichment (6-mer frequency, TF over GST control)
ELF4
  binding signal: 1.16 fold enrichment (6-mer frequency, TF over GST control)
ELK4
  binding signal: 1.15 fold enrichment (6-mer frequency, TF over GST control)
ETV2
  binding signal: 1.17 fold enrichment (6-mer frequency, TF over GST control)
ELF3
  binding signal: 1.14 fold enrichment (6-mer frequency, TF over GST control)
CRX
  binding signal: 1.66 fold enrichment (6-mer frequency, TF over GST control)
ETV1
  binding signal: 1.18 fold enrichment (6-mer frequency, TF over GST control)
